{
  "source": "PubChem BioAssay (NCATS)",
  "note": "“And” between values parts separate entries of the source, which are not always exact repeats. Equal values may be shown once. Results filed as inconclusive are left out. Entries that show only a call come without a potency. Unmarked numbers belong to inactive results. The source made the active and inactive calls. Calls come from the whole dose curve; as a rule, active = well fitted curve in the direction sought with a large enough effect; inconclusive = small, poorly fitted or top-dose-only effect, or another doubt; inactive = no such curve, though single readings can be large; an effect the other way counts as inactive or inconclusive. Potency is the fitted concentration of half-maximal effect.",
  "data": [
    {"assay": "qHTS of pediatric cancer cell lines to identify multiple opportunities for drug repurposing: Primary screen for DAOY cells (AID 1347090); note: nearly all actives have a fitted effect of over 55% in size", "conditions": "DAOY medulloblastoma viability, CellTiter-Glo luminescence, 48 h; series mostly up to 46 µM; activity change, negative = cytotoxic: at the top concentration", "outline": "(§1)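 Eight- or eleven-point concentration series, 48 h treatment at 37 degrees C in growth media; readout CellTiter-Glo luminescence. Potency and efficacy were taken from the concentration-response curves.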", "units": {"activity change, negative = cytotoxic": "%"}, "values": [
      {"smiles": "Cc1[nH]c(=O)c(C#N)cc1-c1ccncc1", "Potency": "inactive"},
      {"smiles": "CC(C[N+](C)(C)C)OC(N)=O", "note": "(configuration not stated)", "Potency": "inactive"},
      {"smiles": "Cc1ccc(N(CC2=NCCN2)c2cccc(O)c2)cc1", "Potency": "inactive"},
      {"smiles": "c1ccc([C@H]2CN3CCSC3=N2)cc1", "Potency": "inactive"},
      {"smiles": "NC[C@H](O)c1ccc(O)c(O)c1", "Potency": "inactive"},
      {"smiles": "NS(=O)(=O)c1cc2c(cc1Cl)NC=NS2(=O)=O", "Potency": "inactive"},
      {"smiles": "CC(C=CC1=C(C)CCCC1(C)C)=CC=CC(C)=CC(=O)O", "Potency": "7430 nM (active)"},
      {"smiles": "NCCCC(N)(C(=O)O)C(F)F", "note": "(configuration not stated)", "activity change, negative = cytotoxic": -8.37},
      {"smiles": "N[C@@H]1CONC1=O", "Potency": "inactive"},
      {"smiles": "NNCCc1ccccc1", "activity change, negative = cytotoxic": 3.03},
      {"smiles": "N=c1nc(N2CCCCC2)cc(N)n1O", "activity change, negative = cytotoxic": 0.477},
      {"smiles": "O=C1CCc2cc(OCCCCc3nnnn3C3CCCCC3)ccc2N1", "Potency": "inactive"},
      {"smiles": "COc1cc(Oc2ccnc3cc(OC)c(OC)cc23)ccc1NC(=O)NC(C)c1nccs1", "note": "(configuration not stated)", "activity change, negative = cytotoxic": -7.59}
    ]},
    {"assay": "qHTS of pediatric cancer cell lines to identify multiple opportunities for drug repurposing: Primary screen for SJ-GBM2 cells (AID 1347091)", "conditions": "SJ-GBM2 viability, CellTiter-Glo luminescence, 48 h; series mostly up to 46 µM; activity change, negative = cytotoxic: at the top concentration", "outline": "as §1", "units": {"activity change, negative = cytotoxic": "%"}, "values": [
      {"smiles": "O=C1CCC(N2C(=O)c3ccccc3C2=O)C(=O)N1", "note": "(configuration not stated)", "Potency": "inactive"},
      {"smiles": "CCOC(=O)C1=C[C@]2(CC)CCCN3CCc4c(n1c1ccccc41)[C@@H]32", "activity change, negative = cytotoxic": -27},
      {"smiles": "CN1CCN(CCCN2c3ccccc3Sc3ccc(C(F)(F)F)cc32)CC1", "Potency": "18700 nM (active)"},
      {"smiles": "CCOC(=O)N1CCC(=C2c3ccc(Cl)cc3CCc3cccnc32)CC1", "Potency": "23500 nM (active)"},
      {"smiles": "Oc1ccc(C2CNCCc3c2cc(O)c(O)c3Cl)cc1", "note": "(configuration not stated)", "Potency": "inactive"},
      {"smiles": "COc1ccc([C@@H]2CC(=O)c3c(O)cc(O[C@@H]4O[C@H](CO[C@@H]5O[C@@H](C)[C@H](O)[C@@H](O)[C@@H]5O)[C@@H](O)[C@H](O)[C@@H]4O)cc3O2)cc1O", "Potency": "inactive"},
      {"smiles": "Nc1ccc(S(=O)(=O)Nc2ccnn2-c2ccccc2)cc1", "Potency": "inactive"},
      {"smiles": "CCCCNc1cc(C(=O)O)cc(S(N)(=O)=O)c1Oc1ccccc1", "Potency": "inactive"},
      {"smiles": "O=c1[nH]cnc2[nH]ncc12", "activity change, negative = cytotoxic": -20.6},
      {"smiles": "CC(C)(C)NCC(O)c1ccc(O)c(CO)c1", "note": "(configuration not stated)", "Potency": "inactive"},
      {"smiles": "O=c1n(CCCN2CCN(c3cccc(Cl)c3)CC2)nc2ccccn12", "Potency": "inactive"},
      {"smiles": "O=C(O)COCCN1CCN(C(c2ccccc2)c2ccc(Cl)cc2)CC1", "note": "(configuration not stated)", "Potency": "inactive"},
      {"smiles": "CCN(CC)CCCC(C)Nc1ccnc2cc(Cl)ccc12", "note": "(configuration not stated)", "Potency": "inactive"},
      {"smiles": "CCn1cc(C(=O)O)c(=O)c2cc(F)c(N3CCNC(C)C3)c(F)c21", "note": "(configuration not stated)", "Potency": "inactive"},
      {"smiles": "CC(C)NCC(O)COc1ccc(COCCOC(C)C)cc1", "note": "(configuration not stated)", "Potency": "inactive"},
      {"smiles": "CCCC(CCC)C(=O)O", "Potency": "inactive"},
      {"smiles": "Nc1nc2c(ncn2COCCO)c(=O)[nH]1", "activity change, negative = cytotoxic": -3.51},
      {"smiles": "Cc1cnc(NC(=O)C2=C(O)c3ccccc3S(=O)(=O)N2C)s1", "Potency": "inactive"},
      {"smiles": "O=NN(CCCl)C(=O)NCCCl", "activity change, negative = cytotoxic": 27.3},
      {"smiles": "Cc1[nH]c(=O)c(C#N)cc1-c1ccncc1", "Potency": "inactive"},
      {"smiles": "NCCc1ccc(O)c(O)c1", "Potency": "inactive"},
      {"smiles": "CC(C[N+](C)(C)C)OC(N)=O", "note": "(configuration not stated)", "Potency": "inactive"},
      {"smiles": "Cc1ccc(N(CC2=NCCN2)c2cccc(O)c2)cc1", "activity change, negative = cytotoxic": -19.2},
      {"smiles": "CC(=O)Oc1ccccc1C(=O)O", "Potency": "inactive"},
      {"smiles": "c1ccc([C@H]2CN3CCSC3=N2)cc1", "Potency": "inactive"},
      {"smiles": "NC[C@H](O)c1ccc(O)c(O)c1", "Potency": "inactive"},
      {"smiles": "NS(=O)(=O)c1cc2c(cc1Cl)NC=NS2(=O)=O", "Potency": "inactive"},
      {"smiles": "CC(C=CC1=C(C)CCCC1(C)C)=CC=CC(C)=CC(=O)O", "activity change, negative = cytotoxic": -11},
      {"smiles": "NCCCC(N)(C(=O)O)C(F)F", "note": "(configuration not stated)", "activity change, negative = cytotoxic": 8.05},
      {"smiles": "N[C@@H]1CONC1=O", "Potency": "inactive"},
      {"smiles": "CCOc1cc(N2CCC(O)CC2)ccc1Nc1ncc2c(n1)N(C)c1ccccc1C(=O)N2C", "Potency": "132 nM (active)"},
      {"smiles": "CO[C@@H]1[C@H](N(C)C(=O)c2ccccc2)C[C@H]2O[C@]1(C)n1c3ccccc3c3c4c(c5c6ccccc6n2c5c31)C(=O)NC4", "Potency": "833 nM (active)"},
      {"smiles": "NNCCc1ccccc1", "activity change, negative = cytotoxic": 17.9},
      {"smiles": "CNC(=O)c1ccccc1Sc1ccc2c(/C=C/c3ccccn3)n[nH]c2c1", "Potency": "5310 nM (active)"},
      {"smiles": "N=c1nc(N2CCCCC2)cc(N)n1O", "Potency": "inactive"},
      {"smiles": "O=C1CCc2cc(OCCCCc3nnnn3C3CCCCC3)ccc2N1", "Potency": "inactive"}
    ]},
    {"assay": "qHTS of pediatric cancer cell lines to identify multiple opportunities for drug repurposing: Primary screen for A673 cells (AID 1347092); note: nearly all actives have a fitted effect of over 45% in size", "conditions": "A673 Ewing sarcoma viability, CellTiter-Glo ATP luminescence, 48 h; series mostly up to 46 µM; activity change, negative = cytotoxic: at the top concentration", "outline": "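Cells are plated, rested 5 h, dosed by pintool, incubated 48 h, then lysed with CellTiter-Glo and read by luminescence. DMSO is the neutral control; bortezomib at 2.3 uM final is the positive control.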", "units": {"activity change, negative = cytotoxic": "%"}, "values": [
      {"smiles": "O=C1CCC(N2C(=O)c3ccccc3C2=O)C(=O)N1", "note": "(configuration not stated)", "Potency": "inactive"},
      {"smiles": "Cn1cnc([N+](=O)[O-])c1Sc1ncnc2nc[nH]c12", "Potency": "762 nM (active) and 1.06 µM (active) and 1.18 µM (active)"},
      {"smiles": "CN1CCN(CCCN2c3ccccc3Sc3ccc(C(F)(F)F)cc32)CC1", "Potency": "21.1 µM (active) and 296 nM (active)"},
      {"smiles": "CCOC(=O)N1CCC(=C2c3ccc(Cl)cc3CCc3cccnc32)CC1", "Potency": "23.5 µM (active) and 26.6 µM (active)"},
      {"smiles": "Oc1ccc(C2CNCCc3c2cc(O)c(O)c3Cl)cc1", "note": "(configuration not stated)", "Potency": "inactive"},
      {"smiles": "Nc1ccc(S(=O)(=O)Nc2ccnn2-c2ccccc2)cc1", "Potency": "inactive"},
      {"smiles": "CCCCNc1cc(C(=O)O)cc(S(N)(=O)=O)c1Oc1ccccc1", "Potency": "inactive"},
      {"smiles": "CC(C)(C)NCC(O)c1ccc(O)c(CO)c1", "note": "(configuration not stated)", "Potency": "inactive"},
      {"smiles": "O=C(O)COCCN1CCN(C(c2ccccc2)c2ccc(Cl)cc2)CC1", "note": "(configuration not stated)", "Potency": "inactive"},
      {"smiles": "CCN(CC)CCCC(C)Nc1ccnc2cc(Cl)ccc12", "note": "(configuration not stated)", "Potency": "2960 nM (active)"},
      {"smiles": "CC(C)NCC(O)COc1ccc(COCCOC(C)C)cc1", "note": "(configuration not stated)", "Potency": "inactive"},
      {"smiles": "CCCC(CCC)C(=O)O", "activity change, negative = cytotoxic": -0.255},
      {"smiles": "Nc1nc2c(ncn2COCCO)c(=O)[nH]1", "Potency": "inactive"},
      {"smiles": "O=NN(CCCl)C(=O)NCCCl", "Potency": "inactive"},
      {"smiles": "NCCc1ccc(O)c(O)c1", "Potency": "23.5 µM (active) and 10.6 µM (active)"},
      {"smiles": "CC(C[N+](C)(C)C)OC(N)=O", "note": "(configuration not stated)", "Potency": "inactive"},
      {"smiles": "Cc1ccc(N(CC2=NCCN2)c2cccc(O)c2)cc1", "Potency": "18.7 µM (active) and 16.8 µM (active)"},
      {"smiles": "CC(=O)Oc1ccccc1C(=O)O", "Potency": "inactive"},
      {"smiles": "c1ccc([C@H]2CN3CCSC3=N2)cc1", "Potency": "inactive"},
      {"smiles": "N[C@@H]1CONC1=O", "Potency": "inactive"},
      {"smiles": "CCOc1cc(N2CCC(O)CC2)ccc1Nc1ncc2c(n1)N(C)c1ccccc1C(=O)N2C", "Potency": "4.7 nM (active)"},
      {"smiles": "CO[C@@H]1[C@H](N(C)C(=O)c2ccccc2)C[C@H]2O[C@]1(C)n1c3ccccc3c3c4c(c5c6ccccc6n2c5c31)C(=O)NC4", "Potency": "935 nM (active)"},
      {"smiles": "O=C1CCc2cc(OCCCCc3nnnn3C3CCCCC3)ccc2N1", "Potency": "inactive"}
    ]}
  ]
}
